Experimental data published in PubChem BioAssay (Tox21).
Records with an inconclusive call do not appear. The source made the active and inactive calls. Unless noted, calls follow the shape of the full dose curve.

Legend:
[1] = Nuclear factor erythroid 2-related factor 2/antioxidant responsive element (Nrf2/ARE) small molecule agonists: qHTS cell viability counter screen in human keratinocytes (AID 1919968; active = well fitted curve in the direction sought with a large enough effect in the repeat runs; an effect the other way counts as inactive or inconclusive; also: nearly all actives have a fitted effect of over 55% in size)
Summary of the method: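 Viability counter-screen: KeratinoSens reporter cells, DMSO-delivered compounds, 23 h at 37 C, CellTiter-Fluor fluorescence.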

[2] = Nuclear factor erythroid 2-related factor 2/antioxidant responsive element (Nrf2/ARE) small molecule agonists: luciferase reporter gene qHTS assay in human keratinocytes (AID 1919969); also: nearly all actives have a fitted effect of over 35% in size
[3] = molecular target: Gonadotropin-releasing hormone receptor (Homo sapiens) (UniProt P30968); assay: Human gonadotropin-releasing hormone receptor (GnRHR) small molecule agonists, calcium flux assay in GnRHR-HEK293 cells (AID 1920063); also: nearly all actives have a fitted effect of over 35% in size
Sequence of Gonadotropin-releasing hormone receptor (Homo sapiens) (P30968 whole entry, looked up): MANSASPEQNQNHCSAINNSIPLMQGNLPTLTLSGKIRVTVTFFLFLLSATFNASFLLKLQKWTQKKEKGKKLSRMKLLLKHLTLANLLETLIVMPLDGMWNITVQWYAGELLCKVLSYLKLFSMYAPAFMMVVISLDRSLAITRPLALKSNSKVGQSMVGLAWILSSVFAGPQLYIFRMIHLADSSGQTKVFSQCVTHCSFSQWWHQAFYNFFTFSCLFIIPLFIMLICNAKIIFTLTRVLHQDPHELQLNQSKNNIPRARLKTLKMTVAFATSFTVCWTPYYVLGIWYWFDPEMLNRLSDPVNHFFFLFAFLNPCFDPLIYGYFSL
Summary of the method: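 Tox21-format agonist screen using human GnRHR-expressing HEK293 cells and a fluorescent calcium dye; kinetic 3-min fluorescence reading after compound addition, 15-point concentration series run in triplicate.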

[4] = p53 small molecule agonists, cell-based qHTS assay with human liver microsomes (AID 1963577)
Summary of the method: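 Compounds act here after metabolic activation: human liver microsomes and NADPH, both at 0.5 mg/mL final, were co-added to p53RE-bla cells. Incubation ran 16 h at 37 C, followed by LiveBLAzer detection.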

[5] = p53 small molecule agonists, cell-based qHTS assay with rat liver microsomes (AID 1963578)
Summary of the method: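 Read-out is beta-lactamase reporter fluorescence (LiveBLAzer, 2 h, room temperature, dark) in p53RE-bla cells treated 16 h at 37 C with compound, rat liver microsomes and NADPH, both 0.5 mg/mL final.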

[6] = p53 small molecule agonists, cell-based qHTS assay with human liver microsomes: qHTS cell viability counter screen (AID 1963579); also: nearly all actives have a fitted effect of over 45% in size
Summary of the method: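 Cells carrying the p53 response-element beta-lactamase reporter are treated for 16 h at 37 C with test compounds in the presence of human liver microsomes and NADPH (both 0.5 mg/mL final); ATP-based CellTiter-Glo luminescence then reports viability.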

[7] = p53 small molecule agonists, cell-based qHTS assay with rat liver microsomes: qHTS cell viability counter screen (AID 1963580); also: nearly all actives have a fitted effect of over 45% in size
Summary of the method: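 In HCT-116 cells carrying a p53 response element-bla reporter, compounds were metabolically activated in situ by rat liver microsomes with NADPH over 16 h. Cell ATP content then served as the cytotoxicity measure.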

[8] = p53 small molecule agonists, cell-based qHTS assay: qHTS cell viability counter screen (AID 1963581); also: nearly all actives have a fitted effect of over 45% in size
Summary of the method: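 Compounds are pinned onto HCT-116 p53RE-bla cells and left 16 h at 37 C. Following the reporter FRET read, ATP is quantified by CellTiter-Glo luminescence after 30 min at room temperature.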

[9] = p53 small molecule agonists, cell-based qHTS assay (AID 1963582; active = well fitted activation curve with a large enough effect in the signal ratio in the repeat runs, not every such curve was filed as active; the % refers to the signal ratio)
Summary of the method: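 Agonist activity was scored from beta-lactamase FRET fluorescence in p53RE-bla cells treated 16 h at 37 C with compounds in DMSO, substrate incubation being 2 h at room temperature.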

[10] = molecular target: 5-hydroxytryptamine receptor 2A (Homo sapiens) (UniProt P28223); assay: 5-hydroxytryptamine receptor 2A (HTR2A) small molecule antagonists, cell-based qHTS assay (AID 1963586); also: nearly all actives have a fitted effect of over 45% in size
Sequence of 5-hydroxytryptamine receptor 2A (Homo sapiens) (P28223 whole entry, looked up): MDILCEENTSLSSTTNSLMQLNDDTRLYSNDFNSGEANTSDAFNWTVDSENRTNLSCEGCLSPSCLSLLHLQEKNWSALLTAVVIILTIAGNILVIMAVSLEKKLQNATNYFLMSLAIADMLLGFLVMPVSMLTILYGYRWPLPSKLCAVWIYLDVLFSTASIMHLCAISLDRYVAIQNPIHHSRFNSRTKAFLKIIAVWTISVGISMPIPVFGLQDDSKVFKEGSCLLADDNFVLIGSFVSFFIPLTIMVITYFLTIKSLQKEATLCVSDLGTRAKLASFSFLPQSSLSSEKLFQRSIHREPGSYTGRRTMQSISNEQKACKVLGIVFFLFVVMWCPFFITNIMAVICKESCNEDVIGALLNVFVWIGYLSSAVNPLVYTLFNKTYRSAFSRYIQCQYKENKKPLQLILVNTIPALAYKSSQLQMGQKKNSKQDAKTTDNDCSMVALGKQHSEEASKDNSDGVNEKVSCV
Summary of the method: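 Antagonist-mode intracellular calcium assay: DOI (4 nM) added after 5 min compound pre-incubation at room temperature to dye-loaded HTR2A-CHO cells. Fluorescence followed for 3 min, sampled every second.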

[11] = molecular target: 5-hydroxytryptamine receptor 2A (Homo sapiens) (UniProt P28223); assay: 5-hydroxytryptamine receptor 2A (HTR2A) small molecule agonists, cell-based qHTS assay (AID 1963587); also: nearly all actives have a fitted effect of over 30% in size
Summary of the method: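 HTR2A-CHO cells, plated 18 h at 37 C/5% CO2, dye-loaded 1 h at 37 C; compounds in DMSO added by pin tool (agonist mode). Intracellular calcium flux read as kinetic fluorescence on FDSS over 2 min at 1 s intervals.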

[12] = molecular target: Muscarinic acetylcholine receptor M1 (Homo sapiens) (UniProt P11229); assay: Cholinergic receptor muscarinic 1 (CHRM1) small molecule antagonists, cell-based qHTS assay (AID 1963588); also: nearly all actives have a fitted effect of over 40% in size
Sequence of Muscarinic acetylcholine receptor M1 (Homo sapiens) (P11229 whole entry, looked up): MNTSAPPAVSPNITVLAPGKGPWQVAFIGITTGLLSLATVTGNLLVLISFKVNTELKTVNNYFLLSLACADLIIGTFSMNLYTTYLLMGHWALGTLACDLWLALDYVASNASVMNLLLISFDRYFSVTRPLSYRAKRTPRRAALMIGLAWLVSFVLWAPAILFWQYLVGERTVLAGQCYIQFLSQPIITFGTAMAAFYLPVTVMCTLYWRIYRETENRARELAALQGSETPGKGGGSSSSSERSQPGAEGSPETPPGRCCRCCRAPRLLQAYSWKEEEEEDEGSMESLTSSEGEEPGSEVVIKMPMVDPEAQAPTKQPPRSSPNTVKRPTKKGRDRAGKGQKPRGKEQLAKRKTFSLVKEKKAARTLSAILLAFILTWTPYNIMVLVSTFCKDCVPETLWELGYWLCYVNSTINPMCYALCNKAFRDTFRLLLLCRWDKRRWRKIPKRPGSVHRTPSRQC
Summary of the method: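 CHRM1-CHO calcium-flux assay, antagonist mode. Cells were seeded 18 h, dye-loaded 1 h at 37 C and given compound for 5 min at RT, then acetylcholine was added at 50nM. FDSS fluorescence was read 3 min; 15 concentrations, three runs.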

[13] = molecular target: Muscarinic acetylcholine receptor M1 (Homo sapiens) (UniProt P11229); assay: Cholinergic receptor muscarinic 1 (CHRM1) small molecule agonists, cell-based qHTS assay (AID 1963589); also: nearly all actives have a fitted effect of over 35% in size
Summary of the method: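 Stable CHRM1-CHO cells (human receptor) were incubated 18 h, dye-loaded for 1 h at 37 C and exposed to test compounds for agonist activity, with calcium-dependent fluorescence followed kinetically.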

[14] = cAMP Responsive Elements (CRE) small molecule agonists, cell-based qHTS assay (AID 1963590)
Summary of the method: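 FRET-based beta-lactamase readout (LiveBLAzer B/G, 2 h RT) quantified CRE activation in HEK 293T CRE-bla cells after 3 h treatment with DMSO-dissolved compounds.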

[15] = cAMP Responsive Elements (CRE) small molecule antagonists, cell-based qHTS assay (AID 1963591; active = well fitted inhibition curve with a large enough effect in the signal ratio in the repeat runs, not every such curve was filed as active; the % refers to the signal ratio)
Summary of the method: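 qHTS in CRE-bla HEK 293T cells: compound in DMSO, then 0.25 uM NKH477 (final), 3 h at 37 °C/5% CO2; beta-lactamase FRET read-out after 2 h substrate incubation.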

[16] = molecular target: Beta-2 adrenergic receptor (Homo sapiens) (UniProt P07550); assay: Adrenergic beta2 receptor (ADRB2) small molecule antagonists, cell-based qHTS assay (AID 1963592); also: series mostly up to about 92 µM; nearly all actives have a fitted effect of over 50% in size
Sequence of Beta-2 adrenergic receptor (Homo sapiens) (P07550 whole entry, looked up): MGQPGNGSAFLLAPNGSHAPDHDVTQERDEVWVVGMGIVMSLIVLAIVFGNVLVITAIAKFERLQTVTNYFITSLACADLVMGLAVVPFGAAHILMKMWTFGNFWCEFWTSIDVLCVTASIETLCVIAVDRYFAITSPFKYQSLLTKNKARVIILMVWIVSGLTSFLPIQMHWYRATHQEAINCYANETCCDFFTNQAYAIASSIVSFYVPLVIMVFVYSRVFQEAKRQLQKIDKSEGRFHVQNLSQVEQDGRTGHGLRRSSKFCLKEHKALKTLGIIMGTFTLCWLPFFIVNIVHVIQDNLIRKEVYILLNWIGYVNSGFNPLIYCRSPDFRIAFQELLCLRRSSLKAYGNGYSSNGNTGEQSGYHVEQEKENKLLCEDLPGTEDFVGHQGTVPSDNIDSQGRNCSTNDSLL
Summary of the method: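 Cells (CHO, stable ADRB2 overexpression) incubated 18-20hr at 37C; compounds added from DMSO; agonist mix (1nM isoproterenol, 100uM IBMX, 25uM Ro-20-1724) added; 0.5hr RT; d2-cAMP and anti-cAMP-cryptate added; 1hr RT; 665/615 nm read.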

[17] = molecular target: D(2) dopamine receptor (Homo sapiens) (UniProt P14416); assay: Dopamine D2 receptor (DRD2) small molecule agonists, cell-based qHTS assay (AID 1963594); also: nearly all actives have a fitted effect of over 35% in size
Sequence of D(2) dopamine receptor (Homo sapiens) (P14416 whole entry, looked up): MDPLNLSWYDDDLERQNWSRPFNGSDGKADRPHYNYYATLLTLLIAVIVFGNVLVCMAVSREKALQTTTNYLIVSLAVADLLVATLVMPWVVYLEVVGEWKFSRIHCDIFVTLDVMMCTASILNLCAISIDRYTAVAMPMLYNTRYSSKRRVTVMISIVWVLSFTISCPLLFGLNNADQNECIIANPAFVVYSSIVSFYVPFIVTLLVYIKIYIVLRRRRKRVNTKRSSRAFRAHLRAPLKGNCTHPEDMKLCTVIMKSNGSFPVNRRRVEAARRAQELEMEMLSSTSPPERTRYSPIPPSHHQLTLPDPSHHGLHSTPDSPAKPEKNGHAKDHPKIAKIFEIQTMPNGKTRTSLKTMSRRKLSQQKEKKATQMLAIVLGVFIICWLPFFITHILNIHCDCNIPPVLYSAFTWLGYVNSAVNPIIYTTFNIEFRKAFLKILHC
Summary of the method: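 HEK293 cells stably expressing DRD2 were cultured 24 h at 37 C, then given Ro20-1724 (0.1 mM final) and compounds for 10 min at room temperature. NKH477 (200nM) was then added for 30 min. cAMP was read by HTRF.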

[18] = molecular target: D(2) dopamine receptor (Homo sapiens) (UniProt P14416); assay: Dopamine D2 receptor (DRD2) small molecule antagonists, cell-based qHTS assay (AID 1963595; active = well fitted inhibition curve with a large enough effect in the signal ratio in the repeat runs, with a control signal flat; the % refers to the signal ratio)
Summary of the method: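 Stable D2 receptor HEK293 line, 24 h after seeding. Compound preincubated 10 min, then quinpirole (12 nM) with forskolin analogue NKH477 (200 nM), 30 min, room temperature. Detection by time-resolved FRET of cAMP.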

[19] = molecular target: Beta-2 adrenergic receptor (Homo sapiens) (UniProt P07550); assay: Adrenergic beta2 receptor (ADRB2) small molecule agonists, cell-based qHTS assay (AID 1963593);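 also: CHO cells stably overexpressing human ADRB2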
Summary of the method: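 CHO cells stably over-expressing ADRB2 were plated overnight at 37C, then dosed with compounds plus a stimulation mix containing 100uM IBMX and 25uM Ro-20-1724 for 0.5hr at room temperature. cAMP was measured by HTRF competition, 1hr.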

[20] = molecular target: KiSS-1 receptor (Homo sapiens) (UniProt Q969F8); assay: Human kisspeptin (KISS1R) small molecule agonists, calcium flux assay in KISS1R-HEK293 cells (AID 1920064; active = well fitted curve in the direction sought with a large enough effect in the repeat runs; an effect the other way counts as inactive or inconclusive)
Sequence of KiSS-1 receptor (Homo sapiens) (Q969F8 whole entry, looked up): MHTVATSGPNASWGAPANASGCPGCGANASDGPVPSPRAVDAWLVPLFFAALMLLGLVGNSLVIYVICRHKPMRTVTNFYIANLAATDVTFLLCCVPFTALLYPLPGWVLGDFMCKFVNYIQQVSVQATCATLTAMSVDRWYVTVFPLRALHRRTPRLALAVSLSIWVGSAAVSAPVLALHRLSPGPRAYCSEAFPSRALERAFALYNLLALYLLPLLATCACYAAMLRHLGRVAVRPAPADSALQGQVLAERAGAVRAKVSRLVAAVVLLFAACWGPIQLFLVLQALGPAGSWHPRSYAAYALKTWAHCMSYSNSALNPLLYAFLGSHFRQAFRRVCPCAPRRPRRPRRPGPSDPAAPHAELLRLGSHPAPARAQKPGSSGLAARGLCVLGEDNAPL
Summary of the method: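 Intracellular calcium mobilization in KISS1R-HEK293 cells was recorded by fluorescence (Ex/Em 480/540) for 3 min following compound addition to cells pre-loaded 1 h with calcium dye.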
% is scaled to controls: 0 for no effect and ±100 for the full control effect.

CC(=O)CCc1ccc(O)cc1
inactive: Potency [1] | Potency [2] | Potency [3] | Potency [4] | Potency [5] | Potency [6] | Potency [7] | Potency [8] | Potency [9] | Potency [10] | Potency [11] | Potency [12] | Potency [13] | Potency [14] | Potency [15] | Potency [16] | Potency [17] | Potency [18]

CC(=O)[C@H]1CC[C@H]2[C@@H]3C=CC4=CC(=O)CC[C@@]4(C)[C@@H]3CC[C@]12C
inactive: Potency [1] | Potency [2] | Potency [3] | Potency [4] | Potency [5] | Potency [6] | Potency [7] | Potency [8] | Potency [9] | Potency [10] | Potency [11] | Potency [15] | Potency [16] | Potency [19] | Potency [17] | Potency [18]

NCCCNCCSP(=O)(O)O
inactive: activity change, negative = cytotoxicity [1] -4.44% [at 8.39 µM] | activity, positive = activation [2] -4.57% [at 8.39 µM] | activity change [3] -1.6% [at 5.22 µM, active compounds read high] | activation [20] -1.03% [at 6.97 µM] | activation [5] 0.418% [at 5.99 µM] | activity change, negative = cytotoxicity [6] -1.63% [at 5.99 µM] | activity change, negative = cytotoxicity [7] 7.5% [at 5.99 µM] | activity change, negative = cytotoxicity [8] 5.99% [at 5.99 µM] | activation [9] 1.38% [at 5.99 µM] | activation [14] 0.961% [at 8.39 µM] | activity change, negative = inhibition [15] 10.3% [at 8.39 µM] | activity change, negative = inhibition [16] -7.99% [at 8.39 µM] | activation [19] -33.3% [at 8.39 µM] | activation [17] -13.4% [at 8.39 µM] | activity change, negative = inhibition [18] 5.25% [at 8.38 µM]

CN(C)CCCCl
inactive: Potency [1] | Potency [2] | Potency [3] | Potency [4] | Potency [5] | Potency [6] | Potency [7] | Potency [8] | Potency [9] | Potency [10] | Potency [11] | Potency [12] | Potency [15] | Potency [16] | Potency [17] | Potency [18]

CC(C)C(=O)OCc1cccc(OC(=O)[C@@H]2N3C(=O)[C@@H](NC(=O)Cc4ccccc4)[C@H]3SC2(C)C)c1
inactive: Potency [1] | Potency [2] | Potency [3] | Potency [4] | Potency [5] | Potency [6] | Potency [7] | Potency [8] | Potency [9] | Potency [11] | Potency [13] | Potency [14] | Potency [15] | Potency [16] | Potency [17] | Potency [18]

CCCCC(CC)C(=O)OC(C)C (centres undefined)
inactive: Potency [1] | Potency [2] | Potency [3] | Potency [4] | Potency [5] | Potency [6] | Potency [7] | Potency [8] | Potency [9] | Potency [10] | Potency [11] | Potency [12] | Potency [13] | Potency [14] | Potency [15] | Potency [16] | Potency [17] | Potency [18]

CCCCN(C)C
inactive: Potency [1] | Potency [2] | Potency [3] | Potency [4] | Potency [5] | Potency [6] | Potency [7] | Potency [8] | Potency [9] | Potency [10] | Potency [11] | Potency [15] | Potency [19] | Potency [17] | Potency [18]
